Measurements taken from PMC4336329 (PLoS ONE, 2015).
Hit rate of the full screen: of about 310,000 compounds, about 2,200 (0.71%) showed an effect of 50% or more. The effect is printed as a negative number. The sample as a whole holds a higher share of strong results than the screen did.

Target: human ether-à-go-go-related gene (hERG) potassium channel (human, UniProt Q12809)
Test: primary screen, population patch clamp on CHO cells stably expressing hERG; higher = less effect of the substance

Chain of human ether-à-go-go-related gene (hERG) potassium channel (Q12809 whole entry, looked up): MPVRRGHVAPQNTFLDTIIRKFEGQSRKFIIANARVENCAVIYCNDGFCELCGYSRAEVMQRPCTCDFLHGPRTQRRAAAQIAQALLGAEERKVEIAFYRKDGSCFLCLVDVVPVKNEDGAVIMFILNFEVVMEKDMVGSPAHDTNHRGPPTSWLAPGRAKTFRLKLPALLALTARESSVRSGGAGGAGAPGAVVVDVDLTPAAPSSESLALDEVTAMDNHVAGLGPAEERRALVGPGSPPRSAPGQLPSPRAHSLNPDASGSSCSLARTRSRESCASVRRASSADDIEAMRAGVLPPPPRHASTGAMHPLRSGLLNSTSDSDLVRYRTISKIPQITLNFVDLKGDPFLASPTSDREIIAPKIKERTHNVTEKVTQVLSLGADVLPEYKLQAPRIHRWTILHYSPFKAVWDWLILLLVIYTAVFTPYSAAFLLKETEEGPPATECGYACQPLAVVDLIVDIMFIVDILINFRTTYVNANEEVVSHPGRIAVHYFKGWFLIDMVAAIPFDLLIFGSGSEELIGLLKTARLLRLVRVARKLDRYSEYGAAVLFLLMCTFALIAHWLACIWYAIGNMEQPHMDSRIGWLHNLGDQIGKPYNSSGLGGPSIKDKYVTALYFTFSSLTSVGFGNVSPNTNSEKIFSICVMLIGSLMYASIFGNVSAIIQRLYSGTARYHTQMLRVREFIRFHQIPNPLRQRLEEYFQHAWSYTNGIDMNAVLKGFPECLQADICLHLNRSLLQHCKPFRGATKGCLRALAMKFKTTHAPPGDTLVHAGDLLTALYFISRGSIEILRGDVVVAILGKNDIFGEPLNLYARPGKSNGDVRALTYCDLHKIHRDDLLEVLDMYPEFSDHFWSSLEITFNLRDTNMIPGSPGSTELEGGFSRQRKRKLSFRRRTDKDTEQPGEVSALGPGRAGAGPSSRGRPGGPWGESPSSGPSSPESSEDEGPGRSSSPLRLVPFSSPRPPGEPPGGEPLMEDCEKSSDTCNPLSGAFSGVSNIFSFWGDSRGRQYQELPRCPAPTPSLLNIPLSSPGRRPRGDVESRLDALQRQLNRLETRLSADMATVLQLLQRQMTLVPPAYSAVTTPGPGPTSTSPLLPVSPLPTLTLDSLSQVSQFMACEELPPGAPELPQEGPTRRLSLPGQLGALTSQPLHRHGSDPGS

| SMILES | hERG current change (%, negative = inhibition) at 1uM [%] |
| --- | --- |
| CC(C(=O)N1CCN(c2ccc([N+](=O)[O-])cc2)CC1)N1C(=O)C2CC=CCC2C1=O (stereo not shown) | -50.2 |
| CCn1c2ccccc2c2cc(CNCc3ccc(OC)cc3OC)ccc21.O=C(O)C(=O)O | -47.5 |
| COc1ccc(CN2CCC(n3nccc3NC(=O)C3CC3)CC2)cc1O | -18.7 |
| CCCCN1C2CCCC1CC(NC(=O)c1cccc(Cl)c1)C2 (stereo not shown) | -63 |
| CCOC(=O)CNc1c(-c2ccccc2)nc2ccc(Cl)cn12 | -27.6 |
| CSc1oc(-c2ccc(F)cc2)nc1S(=O)(=O)c1ccccc1 | -1.68 |
| CCCCn1c(N)c(N(C)C(=O)c2ccc(Br)o2)c(=O)[nH]c1=O | 7.35 |
| O=C(Cc1ccc([N+](=O)[O-])cc1)OCc1c(F)cccc1Cl | 14.7 |
| O=C(NCCCCc1ccccc1)Nc1cccc(F)c1 | 4.51 |
| OCC1(CCc2ccccc2)CCN(Cc2cc(Cl)ccc2O)CC1 | -5.01 |
| O=C1OC(c2ccccc2)c2ccccc21 (stereo not shown) | 9.85 |
| COc1ccccc1N1CCN(CCCCOc2c(OC)cccc2OC)CC1.O=C(O)C(=O)O | -38.6 |
| CCN(CC)C(=O)CSc1nc2c(sc(=S)n2Cc2ccco2)c(=O)n1-c1ccccc1 | 5.26 |
| COc1ccc2oc(=O)cc(-c3cc4ccccc4o3)c2c1 | -1.03 |
| CC1CN(C(=O)CCC(=O)NCCCN2CCN(Cc3ccccc3)CC2)c2cc(Cl)ccc2O1 (stereo not shown) | -68.1 |
| Cc1ccc(NC(=O)Nc2cccn(Cc3c(F)cccc3Cl)c2=O)cc1 | 13.2 |
| CSc1nnc2c3cc(F)ccc3n(Cc3ccccc3)c2n1 | 7.64 |
| CCC(NS(=O)(=O)c1cccs1)c1ccc(C)cc1 (stereo not shown) | 8.69 |
| Cc1ccc(NC(=O)C(c2ccc(Cl)cc2)N2CCOCC2)cc1 (stereo not shown) | 16.1 |
| Cc1ccccc1N1CCN(CCCOc2ccc3c(C)cc(=O)oc3c2)CC1 | -56.2 |
| COc1ccc(-c2cc(=[NH+]c3cccc(C(=O)O)c3)c3cc(C)ccc3o2)cc1.[O-][Cl+3]([O-])([O-])[O-] | 6.72 |
| Clc1cccc(Cl)c1CN1CCN(c2ccccc2)CC1 | 15.9 |

| SMILES | hERG current change (%, negative = inhibition) at 1uM [%] |
| --- | --- |
| Cc1ccsc1C(=O)C1CCCN(Cc2cccn2-c2ccccn2)C1 (stereo not shown) | -81.7 |
| COc1ccc2oc(=O)cc(CN3CCN(Cc4ccc(OC)c(OC)c4OC)CC3)c2c1 | -2.05 |
| Cc1ccc(OCC(O)CN2CCN(Cc3ccc4c(c3)OCO4)CC2)cc1C.Cl (stereo not shown) | 5.88 |
| O=C(Nc1ccccc1N1CCN(C(=O)c2ccccc2)CC1)c1cccc(Cl)c1 | -12.6 |
| O=C(Nc1ccccc1)C1CCN(C(=O)c2ccc([N+](=O)[O-])cc2)CC1 | -67 |
| CCN(CC)CCOC(=O)c1cc2cc(COC)ccc2o1.CI | 9.98 |
| Cc1c(CN(C)C)c2c(n1C)C(=O)c1ccc(Br)cc1-2.Cl | -2.4 |
| Cc1nc2ccccn2c(=O)c1CCN1CCC(C(=O)c2ccc(F)cc2)CC1 | -66.2 |
| COc1ccc(CNC(=O)C2(CC3CC(c4ccccc4)=NO3)CCN(C(=O)c3cccc(O)c3)CC2)cc1 (stereo not shown) | 8.84 |
| CCN1C(=O)/C(=C\N2CCN(c3cccc(Cl)c3)CC2)SC1=S | 6.97 |
| CC(=O)Nc1sc2c(c1C#N)CCC(C)C2 (stereo not shown) | 11.7 |
| CCN(CC(=O)NCc1ccc(F)cc1)C(=O)Cc1ccc(OC)cc1 | -37.8 |
| COc1ccccc1Nc1ncnc2ccc(C)cc12 | 12.7 |
| CCOc1ccc(NC(=O)CN2CCN(CC(=O)Nc3cc(OC)cc(OC)c3)CC2)cc1 | -71.3 |
| CC(Oc1ccc(Cl)cc1)c1ccnc(N)n1 (stereo not shown) | 15.5 |
| CCOC(=O)C1(CCCc2ccccc2)CCN(C(=O)COC)CC1 | 10.5 |
| N=c1c(C(=O)NCc2ccc(F)cc2)cc2c(=O)n3ccccc3nc2n1Cc1cccnc1 | -80.3 |
| COCCN(C(=O)CSc1nc(-c2ccccc2)cn1N)c1c(N)n(Cc2ccccc2)c(=O)[nH]c1=O | 3.04 |
| Cc1cccc(C)c1OCC(O)CN1CCc2ccccc2C1.Cl (stereo not shown) | -24.3 |
| CCCC(=O)N(Cc1cc(=O)[nH]c2ccccc12)c1ccccc1C | 13.1 |
| Cc1ccccc1-c1nc(CN2CCC(C(=O)NCCC3=CCCCC3)CC2)c(C)o1 | -32 |
